Tests used:
[1] = test system: Botulinum neurotoxin type F light chain protease (Clostridium botulinum); experiment: Botulinum neurotoxin type F light chain protease inhibition, multiplex microsphere flow cytometry, validation set (AID 588459); conditions: multiplex microsphere protease substrate cleavage assay, at 10 µM, stronger effect = higher value
[2] = biological target: Botulinum neurotoxin type A (Clostridium botulinum) (UniProt P0DPI0); experiment: BoNT/A light chain protease inhibitors, biochemical, multiplex microsphere flow cytometry, validation set (AID 588460); conditions: at 10 µM, stronger effect = higher value
[3] = biological target: Lethal factor (Bacillus anthracis) (UniProt P15917); experiment: Lethal factor protease inhibitors, Bacillus anthracis, multiplex microsphere cleavage assay, validation set (AID 588461); conditions: flow cytometry, at 10 µM, stronger effect = higher value

Measured: inhibition

Cc1cc(O)c2/c(=N\N)c(-c3csc(C)n3)coc2c1
inactive: [1] -0.4% | [2] -1% | [3] 2.2%

CC(=O)C1=C(O)C(=O)N(Cc2cccnc2)C1c1ccc(C(C)C)cc1 (stereo unspecified)
inactive: [1] 3.2% | [2] 4.3% | [3] 7%

COC(=O)c1ccccc1NC(=O)c1ccc(COc2ccc3c(c2)CCC3)cc1
inactive: [1] 2.7% | [2] -0.5% | [3] 2%

COc1cccc2c(=O)c3ccccc3oc12
inactive: [1] 12.6% | [2] 3.9% | [3] -4.2%

CC(C)CN1CCN(Cc2ccc3ncccc3c2)CC1CCO (stereo unspecified)
inactive: [1] -0.3% | [2] 0.8% | [3] 0.5%

CCCCC[C@H](O)/C=C/[C@@H]1[C@@H](C/C=C\CCCC(=O)O)[C@H]2CO[C@@H]1C2
inactive: [1] 0.5% | [2] -0.1% | [3] 3.3%

CC1=CC(C)(C)N2C(=O)C3(NCCc4c3[nH]c3ccccc43)c3cc(C)cc1c32 (stereo unspecified)
inactive: [1] -0.9% | [2] -2.5% | [3] 0.2%

CSc1ccc(/C=N/N2CCN(Cc3ccc(C)cc3C)CC2)cc1
inactive: [1] -0.3% | [2] -0.6% | [3] -0.3%

O=[N+]([O-])c1cc(/C=N/n2cnnc2)ccc1N1CCCC1
inactive: [1] -0.9% | [2] -0.6% | [3] -3.3%

CCCC(=O)Nc1ccc(OCC(O)CNC(C)C)c(C(C)=O)c1 (stereo unspecified)
inactive: [1] 2% | [2] 1.1% | [3] -26.9%

CC(C)CC(=O)OC1C(N2CCOCC2)c2c(ccc(/C=C/C(=O)N3CCOCC3)c2O)OC1(C)C (stereo unspecified)
inactive: [1] 0.5% | [2] -0.5% | [3] -0.5%

CC(=O)NC(Cc1c[nH]c2ccccc12)C(=O)N/N=C/c1ccccc1 (stereo unspecified)
inactive: [1] -1.4% | [2] -0.1% | [3] -5.7%

C=CCNC(=O)c1ccc(-c2cccc([N+](=O)[O-])c2)o1
inactive: [1] -1.3% | [2] -0.6% | [3] -3%

CC(C)c1ccc(NC(=O)CNS(=O)(=O)c2ccc(F)cc2)cc1
inactive: [1] 1.6% | [2] -0.9% | [3] 2.8%

O=C(CCCN1CCC(O)(c2ccc(Cl)cc2)CC1)c1ccc(F)cc1
inactive: [1] -3.5% | [2] 1.1% | [3] 3.7%

C=C(C)C(=O)Nc1ccc(NC(C)C)cc1
inactive: [1] 0.4% | [2] -0.8% | [3] 5.7%

Cc1nc2ccccn2c(=O)c1CCN1CCC(C(=O)c2ccc(F)cc2)CC1
inactive: [1] 1.5% | [2] 0.8% | [3] -0.4%

O=C(O)CCCNc1ccc(S(=O)(=O)Nc2ccccc2C(=O)O)cc1C(=O)O
inactive: [1] 1.6% | [2] 1.7% | [3] 10%

COC(=O)c1[nH]c2ccccc2c1NC(=O)CN1CCN(C/C=C/c2ccccc2)CC1
inactive: [1] -2.6% | [2] -1.4% | [3] -4.7%

CC(C)CCC1(CCNC(C)c2cccs2)CCOC(C)(C)C1 (stereo unspecified)
inactive: [1] -3.5% | [2] -0.9% | [3] -5.3%

OC(C#CCN1CCCC1)(c1ccccc1)c1cccnc1 (stereo unspecified)
inactive: [1] -1% | [2] -1% | [3] -1.1%

CCCCC(=O)O[C@H]1CC[C@H]2[C@@H]3CCc4cc(O)ccc4[C@H]3CC[C@]12C
inactive: [1] 0.5% | [2] 0.1% | [3] -1.7%

C[C@]12CCC(=O)C=C1CC[C@@H]1[C@@H]2CC[C@@]2(C)[C@H]1CC[C@]2(O)C(=O)CO
inactive: [1] 1.3% | [2] -1.2% | [3] -1.7%

CC(=O)OCC(=O)[C@H]1CC[C@H]2[C@@H]3CC=C4C[C@@H](O)CC[C@]4(C)[C@H]3CC[C@]12C
inactive: [1] -1.9% | [2] -1.3% | [3] -7.4%

O=C1CCc2cc(OCCCCc3nnnn3C3CCCCC3)ccc2N1
inactive: [1] -0.2% | [2] -0.9% | [3] -5.5%

COc1ccc(C(=O)Nc2ccccc2C(=O)NC(Cc2c[nH]c3ccccc23)C(=O)O)cc1 (stereo unspecified)
inactive: [1] -0.8% | [2] 0.5% | [3] 0%

CN1CCC(=C2c3ccccc3CC(=O)c3sccc32)CC1
inactive: [1] 8% | [2] 0.8% | [3] -4%

COc1c(C)cc(C(=O)C2CCCN(Cc3ccc(Oc4ncccn4)cc3)C2)cc1C (stereo unspecified)
inactive: [1] -2.8% | [2] -1.2% | [3] -4.4%

COc1ccc(CN2CCCCC2C(=O)Nc2ccc(OC)c(OCC(C)C)c2)cc1OC (stereo unspecified)
inactive: [1] 0.9% | [2] 0.2% | [3] -1.3%

Cc1csc(N)n1
inactive: [1] 0.3% | [2] 0.1% | [3] 3%

COC(=O)c1cc(OC)c(OC)c(OC)c1[N+](=O)[O-]
inactive: [1] 1.9% | [2] 0.1% | [3] -0.2%

Cc1ccccc1NC(=O)C1c2ccccc2Oc2ccccc21
inactive: [1] 0.4% | [2] -0.3% | [3] 6.3%

CC1CNCCN1S(=O)(=O)c1cccc2cnccc12 (stereo unspecified)
inactive: [1] 2.5% | [2] -0.1% | [3] 1.6%

C[C@@H]1C[C@H]2[C@@H]3C[C@H](F)C4=CC(=O)C=C[C@]4(C)[C@@]3(F)[C@@H](O)C[C@]2(C)[C@@]1(O)C(=O)COC(=O)C(C)(C)C
inactive: [1] -2.6% | [2] -2.1% | [3] 3.4%

CCOC(=O)C1CCCN(Cc2nc(Cc3cccc(F)c3)no2)C1 (stereo unspecified)
inactive: [1] 0.1% | [2] -0.4% | [3] 0.6%

COC1CCCCC1Nc1ccc(C)c(C)c1 (stereo unspecified)
inactive: [1] 1.5% | [2] -0.1% | [3] -5.5%

COc1cc2nc(N3CCN(C(=O)C4COc5ccccc5O4)CC3)nc(N)c2cc1OC (stereo unspecified)
inactive: [1] -0.3% | [2] 0% | [3] -2.9%

O=C(O)CCn1c(=S)n(CCC(=O)O)c2ccccc21
inactive: [1] 2.7% | [2] 0.3% | [3] 3.1%

N/C(=N\OC(=O)CCCOc1ccc(Cl)cc1Cl)c1ccncc1
inactive: [1] 3.7% | [2] 0.1% | [3] 1%

Cc1ccc(S(=O)(=O)N[C@@H](C)C(=O)N2CCC(C(=O)N3CCC[C@H]3C(=O)O)CC2)cc1
inactive: [1] 1.9% | [2] 1% | [3] -1.7%

CCc1ccc(CN(C)Cc2nc(Cc3ccccc3)no2)nc1
inactive: [1] 1.4% | [2] 0.5% | [3] 1.2%

CCNC(=O)c1sc2cc(C)ccc2c1Cl
inactive: [1] 2.4% | [2] -1.2% | [3] -1.4%

CC1(C)CC(=O)c2cnc(NC(=O)C3CCCC3)nc2C1
inactive: [1] 1.2% | [2] -1.3% | [3] -3.2%

COc1cc(/C=C/C(=O)O)cc(S(=O)(=O)NCCCO)c1OC
inactive: [1] 1.9% | [2] 0.7% | [3] 2.3%

CC1CCN(CCOCCOc2ccccc2Br)CC1
inactive: [1] 1.2% | [2] 0.3% | [3] 3.9%

COc1ccc(-c2c(C)c3ccc(OCC(C)=O)cc3oc2=O)cc1
inactive: [1] -3.2% | [2] -0.4% | [3] 1.2%

CC(C)OC(=O)CC1C(=O)NCCN1C(=S)NC(=O)c1ccccc1Cl (stereo unspecified)
inactive: [1] -1.8% | [2] -0.4% | [3] -0.2%

O=C1N[C@@H](Cc2cnc[nH]2)C(=O)N2CCC[C@@H]12
inactive: [1] 1.2% | [2] 0.3% | [3] -5.3%

CC(=O)C1=C(O)C(=O)OC1c1ccc(C)cc1 (stereo unspecified)
inactive: [1] 9.7% | [2] 1.4% | [3] -4.5%

Cn1c(=O)[nH]c(=O)c2c1nc(NCc1ccco1)n2CCCc1ccccc1
inactive: [1] -0.8% | [2] -0.7% | [3] 0.5%

Cc1ccc(C)c(OCCCC(C)(C)C(=O)O)c1
inactive: [1] 1.7% | [2] -0.3% | [3] 1.8%

COc1ccc2c(c1OC)C(=O)N1C2SC[C@H]1C(=O)NC1CC(C)(C)NC(C)(C)C1 (stereo partly specified)
inactive: [1] 3.2% | [2] -0.5% | [3] -2.4%

C(=C\c1ccccc1)/CN1CCN(C(c2ccccc2)c2ccccc2)CC1
inactive: [1] -0.8% | [2] -1.7% | [3] -9.2%

Cn1c(=O)[nH]c(=O)c2c1ncn2CCN1CCOCC1
inactive: [1] 3.5% | [2] -1.5% | [3] -2.5%

COc1ccccc1OCC(=O)O
inactive: [1] 1% | [2] -0.9% | [3] -1.4%

c1cnc2c(c1)ccc1cccnc12
inactive: [1] -1.4% | [2] -5.9% | [3] -2.3%

CC1=C/C(=N\N=C2\NC(=O)C(CC(=O)Nc3ccccc3F)S2)CC(C)(C)C1 (stereo unspecified)
inactive: [1] -1.1% | [2] 0.8% | [3] 2.8%

COc1ccc(CC(=O)NCC2(c3ccc(OC)c(OC)c3)CCOCC2)cc1
inactive: [1] 3.5% | [2] -0.9% | [3] -1.6%

O=C(O)CCCCCCCC(=O)O
inactive: [1] 1.1% | [2] -0.8% | [3] -1.4%

COc1ccc(-c2nc(NC(C)=O)sc2-c2ccc(OC)cc2)cc1
inactive: [1] 3% | [2] 1% | [3] 2.3%

CN(C)c1ccc(C(CN)c2c[nH]c3ccccc23)cc1 (stereo unspecified)
inactive: [1] -5.8% | [2] -1.5% | [3] -3.4%

CC1(C)CC(=O)c2cn3c(nc2C1)nc1ccccc13
inactive: [1] 1% | [2] -0.2% | [3] 0%

Source: PubChem BioAssay
